Assay results published in ChEMBL document CHEMBL3988442, “University of Dundee, Small-Polar-MMV Screening Library” (2021).

target: AMP-activated protein kinase, AMPK (Homo sapiens) (UniProt P54646+O43741+P54619+Q9UGJ0+Q9Y478+Q13131+Q9UGI9); test: AMP-dependent Kinase enzyme assay. An in vitro enzyme assay that detects ADP turnover that is directly proportional to AMPK activity. This uses naive AMPK that is activated during the assay with MK-8722; format: functional; design: scale not given: direction of the effect not stated beside the values; details: 30 µM

| Compound | Percent Effect |
| --- | --- |
| Cc1ccccc1C(=O)NC[C@@H]1CCN(C(=O)CN2CCCC2)C[C@H]1O | -0.0834% |
| COCc1nc2cc3c(cc2c(=O)o1)OCCCO3 | -7.41% |
| Cc1nc2c(c(N[C@@H](CO)C(N)=O)n1)Cc1ccccc1OC2 | -0.406% |
| Cc1cnn(C2CN(c3ccccc3S(=O)(=O)C(F)(F)F)C2)c1 | 9.6% |
| CCc1noc(C(C)N2CCc3c(ncn3C3CC3)C2)n1 (stereo not given) | 14.3% |
| CC(C)c1nnc(CN2CCc3ccc(S(N)(=O)=O)cc32)o1 | -0.483% |
| O=S(=O)(NCCc1cn2ccccc2n1)N1CCOCC1 | 3.56% |
| CC(C)C1C(=O)NCCN1C(=O)CCCc1nc(C(C)(C)C)no1 (stereo not given) | -5.25% |
| NC(=O)c1csc(N2C[C@@H](CN3CCCCC3)[C@@H](CO)C2)n1 | -3.06% |
| Cc1ccc(-c2ccccc2CC2(C(=O)NC(C)C)CCCNC2)cc1 (stereo not given) | 6.43% |
| c1ccc(CCCn2ccnc2-c2cn(C3CCNCC3)nn2)nc1 | -13.8% |
| Oc1ccc(Br)c(CNc2cccc(-c3nnc[nH]3)c2)c1 | 23.8% |
| CN1CCN(c2ccc(F)cc2NC(=O)NCc2ccon2)CC1 | 4.16% |
| CSc1nccc(N2CCC3(CCCN(Cc4ccc(F)cc4)C3)C2)n1 (stereo not given) | 3.61% |
| CN1CCN([C@H]2CCN(C(=O)c3cc(Cl)cn3C)C[C@H]2CCCO)CC1 | 13.2% |
| CN(Cc1nc2ccccc2n1C)C(=O)CCc1cscn1 | 3.49% |
| COc1ccc2c(c1)CCCC2CC(=O)O (stereo not given) | -8.39% |
| C[S+]([O-])c1cccc(NC(=O)N[C@H](CCO)c2ccccc2)c1 (stereo not given in full) | -2.38% |
| CN(C)c1nc(CNC(=O)Nc2cccc([S+](C)[O-])c2)cs1 (stereo not given) | 5.35% |
| CCCC1c2ccccc2CCN1CCS(C)(=O)=O (stereo not given) | -0.239% |

| Compound | Percent Effect |
| --- | --- |
| CCc1nc(C)c(CC(=O)N2CCC3(CC2)OCCCC3O)c(=O)[nH]1 (stereo not given) | 2.99% |
| Oc1cc(C2CCCCN2Cc2cccs2)nc(-c2ccccn2)n1 (stereo not given) | 23.4% |
| O=C(NC1CCCN(Cc2c(F)cccc2F)C1)c1cc[nH]n1 (stereo not given) | -4.83% |
| CCC[C@H]1CN(C(=O)c2ccc3[nH]c(CO)nc3c2)C[C@@H]1N | 8.21% |
| COCCC(=O)N1CCCC(CCc2ccc(F)c(F)c2)C1 (stereo not given) | 8.62% |
| Cc1nc(CN2CCCCC2Cn2cccn2)nc2ccccc12 (stereo not given) | 0.0601% |
| O=C(NCc1ccnc(OCC2CC2)c1)C1COc2ccccc2O1 (stereo not given) | 1.5% |
| COc1ccc(F)cc1CN(CC(N)=O)C(C)C | -8.18% |
| COCC1CCN(c2ccnc3ccsc23)C1 (stereo not given) | 4.92% |
| C[C@@H]1CN(Cc2cc3ccccc3n2C)CC[C@@]1(O)C1CC1 | 14.8% |
| CCNC(=O)c1ccnc(CC2COc3c(cccc3OC)C2)c1 (stereo not given) | -3.13% |
| CC(=O)N1CCC(c2ncc(C(=O)Nc3ccccc3)c(C)n2)CC1 | 25% |
| CCCNc1ncc(CN2CCC3(CCNC(=O)CC3)CC2)cn1 | -1.43% |
| Cc1c(CN2CCCCC2)c(O)n(CCO)c(=O)c1C#N | -415% |
| N#CCCn1cnc2c(Br)cccc2c1=O | -5.95% |
| CN(C)S(=O)(=O)N1CCOC(c2cccc(-c3cncnc3)n2)C1 (stereo not given) | 9.99% |
| Cc1nn(C)c2nc(N3CCCCC3c3nccs3)sc12 (stereo not given) | 5.6% |
| CC(C)N1CCC(CC(=O)NCc2cc(O)ncn2)CC1 | -3.46% |
| Cc1ccc(C(=O)NC2CCN(C(C)C)C2)c(=O)[nH]1 (stereo not given) | -2.69% |
| CC(C)(C)c1ncc2c(n1)CN(c1cc(NCCO)nc(N)n1)C2 | -194% |
